Laboratory results taken from the supplement of paper PMC12632987.

T1: FBXL12, Q9NXK8
T1 chain: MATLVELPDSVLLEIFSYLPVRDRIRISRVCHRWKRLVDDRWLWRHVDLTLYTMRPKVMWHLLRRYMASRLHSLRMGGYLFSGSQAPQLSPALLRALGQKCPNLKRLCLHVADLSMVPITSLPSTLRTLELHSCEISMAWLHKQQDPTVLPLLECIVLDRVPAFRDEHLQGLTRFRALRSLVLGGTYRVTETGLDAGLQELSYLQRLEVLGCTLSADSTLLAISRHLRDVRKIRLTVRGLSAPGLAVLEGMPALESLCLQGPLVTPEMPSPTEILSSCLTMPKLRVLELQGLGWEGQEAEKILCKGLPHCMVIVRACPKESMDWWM

B1: FBXL12_hotspot_109_7 (protein)
chain: MTVIVGGLATRPEHAERTARYVLTITRGLLAAGHRVRVVLAGTEESREILEAAAAELRALGAEVTLVVAETPEEARALYEERLAEAEEELDEEEEEEEEE
B2: FBXL12_hotspot_82_98 (protein)
chain: MISIIGLVNRPPETAVESLRNTAETMIAIVEGARAAGVEVERAVLVVRADPETRAVAEELRPRLEAAGIEVHLKETSEEALATKEAILEEIERRWEEEEE
B3: FBXL12_hotspot_81_97 (protein)
chain: KELDIVLSQQVQPGDTVEQVRAGLQYQVDLVEAAKAAGVKIRSITVRFSIDTSAFSPEEIEAILAAVEEARARIEALAKEAGAKLIDESAAAIAAVRAAL
B4: FBXL12_hotspot_9_109 (protein)
chain: RTRVVVGVVTSPETADSTLAMLRAVTSGLSRHDDRVHVLIVVQDPANRDALLARAEAVAAELEAEHPNVRVRVVAAPDEEAAEAARAAFLAEVDAEEAAA
B5: FBXL12_hotspot_9_106 (protein)
chain: MTILVTAYFEEESTIETTLKYALEIALGLAKAGHKVKVLIGAANEELLKKAKEILETKLKEIVEELKKLGVEIILVDSKEEYEKKKEELLKEAEEEEKEA
B6: FBXL12_hotspot_9_108 (protein)
chain: MLRILVATVSSLETAGPTIETAAAIARGLVAAGHRVRVIFISANAETGEEMLALARERLGALAAEEGRVTVVLRLAENEEEAEEIKEELLEEALEEVDRA
B7: FBXL12_hotspot_95_100 (protein)
chain: RRVVVVVFRHLVTPESAETVRQGVARFKAIVEGLRAAGVEVVAVLVLSYEDEESRALAEELKAEAAPLLDYAHLAPTREAAEAAYAELKARALAEADRLE
B8: FBXL12_hotspot_9_110 (protein)
chain: SSILVIAHVTTRETADTTLATARAVTTGLAAHHDRVDVLIVVSDPEHADEMAALAEATAAELEAEHPNVRAEVVRAPDEAAGRAAIEAREAEFLAAAAEE
B9: FBXL12_hotspot_9_105 (protein)
chain: KHIIVVASAATKEAFLNSSRTALEIAIGLAKAGHKVTVILSYDDPEKFEEWRAALEEELKELLEEAKELGIKIHYAPSPEEKERILEEVLEEHDEEEEEE
B10: FBXL12_hotspot_9_111 (protein)
chain: SSILVVAHVTTAETADSTLETAEAVTRGLAEHHDEVKVLIVVTDPENADEMAAKAEAVAERLEAEHPNVTATVVRAPDEAAGRAAIEAAEAAFLAEADAA
B11: FBXL12_hotspot_9_103 (protein)
chain: MTVLVVGRATTPESVRTTVRTAVEIAEGLVAAGHEVVLILYAADPEVAEVLRRTVEEEFGERVAALRAAGARVVVAPDLEAGERAKREALEEIERREEEE
B12: FBXL12_hotspot_82_99 (protein)
chain: SIAIIGLVNRPPETAVASLRNTADTIITLVEGAREAGVEVVRAVLVVHADPETRAEAERLRPRLEAAGVEVHLEATSAAADARAEAIRAAIEARFAAEDA
B13: FBXL12_hotspot_9_104 (protein)
chain: KHIVIVASASTREAFLNSARTALEIAIGLAKAGHKVTVILHHTRPETAEEARAAVKKELAELIEEAKELGIEIRFAATEEELERLLEEALREADEEEERE
B14: FBXL12_hotspot_9_107 (protein)
chain: KTVLVTAYFEKEETVETTLKYAMEIALGLAEAGHKVRVLIGAKNEEILKKAKEILETKLKETVERLKELGVEIIFVSSEEEYEKKKKELLEEMEKEEEEA
B15: FBXL12_hotspot_95_102 (protein)
chain: QRKVVVVYRHTVTPENLEQALAGLRRAKEIVEGLKAAGVEVYAVVAVSAETEEQRAQLEAEAEKVAKAADYALVEILLGATPEEVEERAEEMLEEVLKKI
B16: FBXL12_hotspot_95_101 (protein)
chain: MRRVIILVRQAVTAENIESAIQAIERAAAIARGLRAAGVEVKLIVVAHAPDEETRARIEAAVERHRDVIDEFVLEETEEAMEEKAEELLEEALEEIDEAE

Molecular target: T1, FBXL12, Q9NXK8
Test: median log2 fold change of GCK-ALFA target abundance (FLAG IP / Myc IP barcode read proportion) (log2 ratio); each designed protein is fused to an ALFA-tag nanobody in HEK293 cells to bring the named protein to FLAG-tagged glucokinase (GCK); Myc marks an untargeted standard; higher = target protein stabilised (more abundant)
Settings: target protein: 3xFLAG-MCP-GCK-ALFA reporter; HEK293 landing pad (RPLP)
Protocol: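 LABEL-seq trans screen in HEK293 landing-pad cells. Each de novo designed 100-aa effector handle, binding the indicated effector (E3 ligase, DUB or autophagy protein), is fused to a constant NbALFA target handle and induced with 2 ug/mL doxycycline. A FLAG-MCP-GCK-ALFA target and a Myc-MCP standard reporter were transfected, and after 48 h circRNA barcodes were recovered by anti-FLAG and anti-Myc IP and sequenced. The value is the median across barcodes (at least 3 per design) of log2(FLAG/Myc read-proportion ratio), with the two transfection replicates pooled. Negative values mean degradation and positive values mean stabilisation of the target.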

Binder | median log2 fold change
B1 | 0.117
B2 | 0.108
B3 | 0.149
B4 | 0.0457
B5 | -0.24
B6 | -0.0498
B7 | -0.315
B8 | -0.0129
B9 | 0.136
B10 | 0.154
B11 | 0.0779
B12 | 0.0901
B13 | 0.00127
B14 | 0.196
B15 | 0.243
B16 | -0.00895
